The text below walks through data of the antibiotic and cytotoxicity screens of Wong et al. (2023).

Among all 39,000 compounds or so, about 1,500 (3.8%) were called active. Many of the other results were omitted from the sample, so actives are more common in it than they were.

The test system of the test is HSkMC (human skeletal muscle cells). Nature of the test: cytotoxicity call (relative viability < 0.9). The note with it: 10 µM.
Regarding `Cc1ccc(-c2ccc3c(c2)O[C@H](CN(C)C(=O)CN(C)C)[C@H](C)CN([C@@H](C)CO)S3(=O)=O)cc1`, the cytotoxicity call was “inactive”.

For the molecule `C[C@H](CO)N1C[C@H](C)[C@@H](CN(C)C(=O)Cc2ccccc2)OCCCC[C@H](C)Oc2ccc(NC(=O)Nc3ccc(C(F)(F)F)cc3)cc2C1=O`, the cytotoxicity call is “inactive”.

Turning to `Cc1noc(C)c1NC(=O)Nc1ccc2c(c1)C(=O)N([C@H](C)CO)C[C@@H](C)[C@H](CN(C)C(=O)Nc1ccc(C(F)(F)F)cc1)O2`, the cytotoxicity call was “inactive”.

Consider `COc1ccc(CCN(C)CCCOc2ccc(S(=O)(=O)c3c(C(C)C)c4ccccc4n3C)cc2)cc1OC`, for which the cytotoxicity call is “active”.

Take `C[C@@H]1CN([C@H](C)CO)C(=O)Cc2cc(NC(=O)Nc3ccc(C(F)(F)F)cc3)ccc2O[C@@H]1CN(C)C(=O)Nc1ccc(C(F)(F)F)cc1`: the cytotoxicity call was “active”.

As for `C[C@@H]1CN([C@H](C)CO)C(=O)c2c(c3ccccc3n2C)-c2ccccc2CO[C@@H]1CN(C)C(=O)Nc1cccc(Cl)c1Cl`, the cytotoxicity call was “active”.

Turning to `COc1ccc(CN(C)C[C@H]2Oc3ccc(NC(=O)Nc4ccc(C(F)(F)F)cc4)cc3CC(=O)N([C@@H](C)CO)C[C@@H]2C)cc1`, the cytotoxicity call was “inactive”.

Consider `CC(C)(C)c1ccc(C(O)CCCN2CCC(C(O)(c3ccccc3)c3ccccc3)CC2)cc1` (centres undefined), for which the cytotoxicity call was “active”.

Regarding `C[C@@H]1CN([C@@H](C)CO)C(=O)c2c(c3ccccc3n2C)-c2ccccc2CO[C@@H]1CN(C)Cc1ccccc1C(F)(F)F`, the cytotoxicity call is “active”.

For the molecule `Nc1ccccc1C(=O)N1CCOCC1`, the cytotoxicity call was “inactive”.

For the molecule `C[C@@H]1CN([C@@H](C)CO)C(=O)c2cc(NC(=O)Nc3ccc(C(F)(F)F)cc3)ccc2O[C@H]1CN(C)Cc1ccc(Oc2ccccc2)cc1`, the cytotoxicity call is “active”.

Turning to `CCCNC(=O)N[C@@H]1C=C[C@@H](CC(=O)N2CCN(C)CC2)O[C@@H]1CO`, the cytotoxicity call was “inactive”.

For the molecule `C=C1C=[N+]([O-])N(c2ccc(C(=O)O)cc2)N1`, the cytotoxicity call is “inactive”.

Regarding `Cc1noc(C)c1NC(=O)Nc1ccc2c(c1)CC(=O)N([C@@H](C)CO)C[C@@H](C)[C@H](CN(C)Cc1ccc(C(=O)Nc3ccccc3N)cc1)O2`, the cytotoxicity call was “inactive”.

For the molecule `Cc1noc(C)c1NC(=O)Nc1cccc2c1O[C@@H](CN(C)S(=O)(=O)c1ccccc1)[C@H](C)CN([C@@H](C)CO)C2=O`, the cytotoxicity call is “inactive”.

With `C[C@@H]1CCCCO[C@H](CN(C)Cc2ccc3c(c2)OCO3)[C@@H](C)CN([C@H](C)CO)C(=O)c2cc(NS(=O)(=O)c3ccccc3)ccc2O1`, the cytotoxicity call is “inactive”.

Consider `C[C@@H]1CN([C@@H](C)CO)C(=O)c2cc(NS(=O)(=O)c3ccc(F)cc3)ccc2O[C@H]1CN(C)Cc1ccc(Oc2ccccc2)cc1`, for which the cytotoxicity call is “inactive”.

Take `O=S1(=O)C[C@H](O)[C@@H](N2CCN(CCO)CC2)C1`: the cytotoxicity call was “inactive”.

For `C[C@@H]1CN([C@@H](C)CO)C(=O)c2cc(NC(=O)Nc3ccccc3)ccc2O[C@@H](C)CCCCO[C@H]1CN(C)S(=O)(=O)c1ccc(C(F)(F)F)cc1`, the cytotoxicity call is “inactive”.

Turning to `Cc1ccc(S(=O)(=O)Nc2ccc3c(c2)C(=O)N([C@@H](C)CO)C[C@@H](C)[C@@H](CN(C)C(=O)c2ccccc2)OCCCC[C@H](C)O3)cc1`, the cytotoxicity call is “inactive”.

Take `CN1C(=O)c2cc(NC(=O)Nc3ccccc3F)ccc2OC[C@@H]2O[C@H](CC(=O)NCc3ccc(-c4ccccc4)cc3)CC[C@H]21`: the cytotoxicity call is “inactive”.

On to `C[C@H](CO)N1C[C@H](C)[C@@H](CN(C)Cc2ccc(C(F)(F)F)cc2)OCCCC[C@H](C)Oc2ccc(NC(=O)NC3CCCCC3)cc2C1=O`, for which the cytotoxicity call was “active”.

For the molecule `CN1CCN(C(=O)C[C@@H]2CC[C@@H]3[C@H](COC[C@@H](O)CN3Cc3ccc4c(c3)OCO4)O2)CC1`, the cytotoxicity call is “inactive”.

Take `C[C@@H]1CCCCO[C@@H](CN(C)Cc2ccccc2)[C@H](C)CN([C@H](C)CO)C(=O)c2cc(NC(=O)Nc3ccc(C(F)(F)F)cc3)ccc2O1`: the cytotoxicity call is “inactive”.

Regarding `COc1ccc(NC(=O)Nc2ccc3c(c2)C(=O)N([C@@H](C)CO)C[C@H](C)[C@H](CN(C)CC2CCCCC2)OCCCC[C@H](C)O3)cc1`, the cytotoxicity call is “inactive”.

As to `Cc1onc(NS(=O)(=O)c2ccccc2-c2ccc(-c3ncco3)cc2CN(C)C(=O)CC(C)(C)C)c1C`, the cytotoxicity call was “inactive”.

Consider `C[C@@H]1CN([C@@H](C)CO)C(=O)c2cc(NC(=O)Nc3ccc4c(c3)OCO4)ccc2O[C@H]1CN(C)Cc1ccc(Oc2ccccc2)cc1`, for which the cytotoxicity call is “inactive”.

In the case of `COC(=O)C(CCCN1C(=O)c2ccccc2C1=O)(NC(C)=O)c1nn[nH]n1` (centres undefined), the cytotoxicity call is “inactive”.

Regarding `COc1ccc2cc(-c3cc(-c4cc(Cl)cc(Cl)c4)nn3[C@@H](C)c3ccc(C(=O)NCCC(=O)O)cc3)ccc2c1`, the cytotoxicity call is “active”.

As for `C[C@H](CO)N1C[C@H](C)[C@@H](CN(C)C(=O)Nc2cccc3ccccc23)OCCCC[C@H](C)Oc2ccc(NS(=O)(=O)c3cn(C)cn3)cc2C1=O`, the cytotoxicity call was “inactive”.

As to `C[C@H]1CCCCO[C@H](CN(C)CC2CCCCC2)[C@@H](C)CN([C@@H](C)CO)C(=O)c2cc(NC(=O)Nc3ccccc3)ccc2O1`, the cytotoxicity call was “inactive”.

Take `CC=Cc1ccc2n(c1=O)C[C@H]1[C@H](CO)[C@@H](C(=O)NC3CCC3)[C@@H]2N1S(=O)(=O)c1cn(C)cn1`: the cytotoxicity call was “inactive”.

As for `COc1cccc(-c2cn(CC[C@H]3CC[C@H](NC(=O)CN(C)C)[C@H](CO)O3)nn2)c1`, the cytotoxicity call is “inactive”.

As to `Cc1ccc(S(=O)(=O)N(C)C[C@H]2Oc3ccc(NC(=O)CCCN(C)C)cc3CC(=O)N([C@@H](C)CO)C[C@@H]2C)cc1`, the cytotoxicity call was “inactive”.

For `Cc1ccc(S(=O)(=O)N(C)C[C@@H]2Oc3ccc(NC(=O)CCCN(C)C)cc3C(=O)N([C@@H](C)CO)C[C@@H]2C)cc1`, the cytotoxicity call is “inactive”.

As for `C[C@H]1CCCCO[C@H](CN(C)S(=O)(=O)c2ccc(Cl)cc2)[C@@H](C)CN([C@@H](C)CO)C(=O)c2cc(NS(=O)(=O)c3ccc(Cl)cc3)ccc2O1`, the cytotoxicity call is “inactive”.

On to `C[C@@H]1CCCCO[C@@H](CN(C)Cc2ccc(Cl)c(Cl)c2)[C@@H](C)CN([C@@H](C)CO)C(=O)c2cc(NC(=O)CCC(F)(F)F)ccc2O1`, for which the cytotoxicity call is “inactive”.

Consider `C[C@@H]1CCCCO[C@@H](CN(C)S(=O)(=O)c2cn(C)cn2)[C@@H](C)CN([C@@H](C)CO)C(=O)c2cc(NS(=O)(=O)c3cccs3)ccc2O1`, for which the cytotoxicity call is “inactive”.

`C[C@H]1CCCCO[C@H](CN(C)Cc2ccccc2)[C@@H](C)CN([C@@H](C)CO)C(=O)c2cc(NC(=O)Nc3cccc4ccccc34)ccc2O1`: the cytotoxicity call is “active”.

As to `Cc1nnc(SCC2=C(C(=O)[O-])N3C(=O)C(NC(=O)Cn4cnnn4)C3SC2)s1.[Na+]` (centres undefined), the cytotoxicity call was “inactive”.

Take `C[C@@H]1O[C@H](O)[C@@H](F)[C@H](O)[C@@H]1O`: the cytotoxicity call was “inactive”.

For the molecule `C[C@@H]1CCCCO[C@@H](CN(C)C(=O)Nc2ccc(C(F)(F)F)cc2)[C@@H](C)CN([C@@H](C)CO)C(=O)c2cc(NC(=O)C3CCCCC3)ccc2O1`, the cytotoxicity call is “inactive”.

`C[C@H](CO)N1C[C@H](C)[C@@H](CN(C)C(=O)CCCN(C)C)OCc2cn(nn2)CCCC1=O`: the cytotoxicity call was “inactive”.

With `Cc1ccc(S(=O)(=O)Nc2ccc3c(c2)C(=O)N([C@@H](C)CO)C[C@H](C)[C@@H](CN(C)Cc2ccncc2)OCCCC[C@H](C)O3)cc1`, the cytotoxicity call is “inactive”.

As to `CC(C)NC(=O)N(C)C[C@@H]1Oc2ccc(NC(=O)CCN3CCOCC3)cc2CC(=O)N([C@@H](C)CO)C[C@@H]1C`, the cytotoxicity call is “inactive”.

With `C[C@@H]1CCCCO[C@@H](CN(C)Cc2ccc(C(=O)O)cc2)[C@@H](C)CN([C@@H](C)CO)C(=O)c2cc(NC(=O)Nc3cccc4ccccc34)ccc2O1`, the cytotoxicity call was “inactive”.

Take `Oc1c(Cl)cc(Cl)c2cccnc12`: the cytotoxicity call was “inactive”.

For the molecule `Cn1c2c(c(=S)[nH]c1=O)CCC2`, the cytotoxicity call is “inactive”.

In the case of `C[C@H](CO)N1C[C@H](C)[C@H](CN(C)Cc2ccc(Cl)c(Cl)c2)Oc2ccc(NS(=O)(=O)c3ccc(F)cc3)cc2C1=O`, the cytotoxicity call was “inactive”.

Take `COc1ccc(S(=O)(=O)Nc2cccc3c2O[C@@H](CN(C)S(=O)(=O)c2ccccc2)[C@@H](C)CN([C@H](C)CO)C3=O)cc1`: the cytotoxicity call is “inactive”.

In the case of `C[C@@H]1CN([C@H](C)CO)C(=O)c2cc(NC(=O)NC3CCCCC3)ccc2O[C@@H](C)CCCCO[C@H]1CN(C)Cc1ccc(C(F)(F)F)cc1`, the cytotoxicity call was “inactive”.

Take `Cc1noc(C)c1S(=O)(=O)Nc1ccc2c(c1)CC(=O)N([C@@H](C)CO)C[C@@H](C)[C@@H](CN(C)Cc1ccc(-c3ccccc3)cc1)O2`: the cytotoxicity call was “inactive”.

Regarding `C[C@@H]1CN([C@H](C)CO)C(=O)Cc2cc(NC(=O)Cc3cn(C)c4ccccc34)ccc2O[C@H]1CN(C)Cc1ccc(Cl)c(Cl)c1`, the cytotoxicity call is “active”.

With `N=C(N)SCc1csc(N)n1`, the cytotoxicity call was “inactive”.

For `C[C@@H]1CCCCO[C@@H](CN(C)C(=O)Nc2ccccc2)[C@H](C)CN([C@H](C)CO)C(=O)c2cc(NC(=O)Nc3ccccc3)ccc2O1`, the cytotoxicity call was “inactive”.

`C[C@@H]1CN([C@H](C)CO)C(=O)Cc2cc(NC(=O)Cc3ccccc3)ccc2O[C@H]1CN(C)C(=O)Nc1cccc2ccccc12`: the cytotoxicity call was “inactive”.

Consider `CC1(C)CCC(c2ccc(Cl)cc2)=C(CN2CCN(c3ccc(C(=O)NS(=O)(=O)c4ccc(N[C@@H](CCN5CCOCC5)CSc5ccccc5)c(S(=O)(=O)C(F)(F)F)c4)cc3)CC2)C1`, for which the cytotoxicity call was “active”.

Regarding `Cc1ccc(S(=O)(=O)Nc2ccc3c(c2)CC(=O)N([C@@H](C)CO)C[C@@H](C)[C@H](CN(C)Cc2ccc(-c4ccccc4)cc2)O3)cc1`, the cytotoxicity call was “inactive”.

In the case of `C[C@@H]1CN([C@@H](C)CO)C(=O)c2cccc(NS(=O)(=O)c3ccc(Cl)cc3)c2O[C@@H]1CN(C)C(=O)Nc1ccc(C(F)(F)F)cc1`, the cytotoxicity call was “active”.

Turning to `COc1ccc2c3c([nH]c2c1)[C@H](CO)N(C[C@]13CN(CC2CCCCC2)C1)C(=O)Nc1cccc(c1)F`, the cytotoxicity call is “active”.
